Whole data set: some 2,300 sequences, median “median log2 fold change of GCK-ALFA target abundance (FLAG IP / Myc IP barcode read proportion)” near 0.095, cut for the lowest 2% near -0.47. The list comes from a sample in which the lowest values are over-represented; it also holds similar and randomly drawn sequences.

The labels stand for the following.
B1: LC3A_3_1520 (protein)
chain: MEEIEKEIIKLLKEAGASEETIEKAKELLKLLRERGYLNAMKTLLEELKELKDAPVETIEAFVKDVLELVKTEDLSEEELSKRIKELATIAKNDAEIEEL
B2: LC3A_6_2066 (protein)
chain: KLYKITIDILLKSEKPEEALKVAKEIAEEIRKFAEEINKEYNGAVKKLEIKIEEIDGEVFLTIEIVAEEKAVNEIIDKVDEIVEENKEYVAASMISVEEL
B3: LC3A_28_724 (protein)
chain: NRLEASIAAALARARALAAAGESDVIEITIPGDATEEDIERVIEALEEIAAITADLPRTDIVINVEGGVKQEHIDRLADAAEAIEARYPNVTVIIALDEE
B4: LC3A_55_2007 (protein)
chain: MEVFIFITENAETGEILALEVEVDSDPERLLEALRAAGEELAAELFRLANGRRLDEEEMAEIKARYSPEEVRAAVEALIAVLESLPDVKVSVLIELEEEE
B5: LC3A_13_341 (protein)
chain: TVTLEVETAEELRERGFAALAAHPGETIRITVTVRDEEEAEAIAEVLAELVRAAAEAGSDLEITIRGPRDLVLYVALEVGSEAYEHIDKVTVTITEEVVE
B6: LC3A_147_449 (protein)
chain: MLYEITVDALFKNDPALAEEVAEQLKAIAEKHGGEVEVEFEEEQVSPTTTEYFLNVTITFEDKAKAQAAETEIAALLDETAAKHPDKFLGAILSFEEVEP
B7: LC3A_3_1611 (protein)
chain: MEELIERELERLREAGFSPEVLEEARKVLEALAEKGYRRAIEKLTEELLKLKDVDPELVIEALREILRIVTEEDLSEEEVIEEIEREFRVVRLESEIIEL
B8: LC3A_free_8_2519 (protein)
chain: KSKAFAQRVVAILEELEKEIVKLLKEKGASRLDILEAELLIGSIIAEVISLQDKSPEEIIKAVKEGLKELVEELEKYKEEVKKLAEEALKKIEAAKKELE
B9: LC3A_3_1395 (protein)
chain: FEEIRKETIEYLKKAGKSEEVIKAAEEALELLEKRGYLEAAKTFLEELKKMKDVSDELLLWFLNEVINYLKTNDDDEETVIKKIKEFATIVKNESEIEEL
B10: LC3A_147_483 (protein)
chain: MRIDIDALIKGEETVEEFIERLEEKKEELEEEGVEVELEIEVEEVEEGVYYLKVTVTIKAETKEKEKEAADKIIDTIEEFEEENKDKVLGVLISVEEIEE
B11: LC3A_28_1260 (protein)
chain: SELEKNIEAAIAEVKEAVAKGEEAVVTIKVPAGITEEEVEKVIETMEKIAELGKSLPSVTIIVDVEKGVKQEHIDKLVDKGEELEKKYPNLTVIFALEEE
B12: LC3A_45_1982 (protein)
chain: MWEATIDLLVPRELAEEAYAILKEAGAELVARHGDDLKVDWDALDASYEASRDEEEVYLRLNIYHPDKQVALDSAVEIVDRLEERLGRKVAAIISVKEVP
B13: LC3A_23_600 (protein)
chain: MVTVEADHVVKNDPELAEEKTKKLLEEIKKILEKNKDYIKDYKIEVEFYTDEDGNTVVRITVTVKVKDDPEKAQEIANELISAFDEILPDAVIAYDVEED
B14: LC3A_28_836 (protein)
chain: SFAEEEIKKAKKALEKAKETKEDVVVEVVIKSTMTPEEAQYIMDELEKEVSKLPKDVKVSIVFLAEEPVDPEVLQTIADGGDEIEEKYPNVTVIIALPEE
B15: LC3A_28_985 (protein)
chain: SAMEERLAAALAEAKAAAAAGEATVITIEVPSTATEEDIEKAVAALKEIGEILKGVKGSAIVVDLESGVPEEHIRKLADAGEEVEKANPDVSVIFALDED
B16: LC3A_141_362 (protein)
chain: AVKKKTYTYTATTYDEALKVAEEIGKEIKKFMEETGAEEVKVTVTITSYNEKTGEVTTETDTYTVTKENLDLFIEGLEIDLLSAFDKGADKIVVKVTIET
B17: LC3A_28_758 (protein)
chain: MDVAEIVAAAIAEAKAAAAAGEEAVIRIRVPAGATQEDIDKVIAGLEEIAEIRKDMKSTSIVIDIEAGVSQENIDKLIDAGEAIEKKYPNITVIFALDED
B18: LC3A_59_2012 (protein)
chain: REEVREWVEKIYEAYDDVEKFYELVKKAYEELKKKYSDEELLKLVKEEVERLIKEGKDPRKMKAIYESFKAVIEIKDEEKQKEEIRLIILESEIEEIDEE
B19: LC3A_3_1808 (protein)
chain: MEERLEEVIKLLKEAGHSEETIKAFLEAAEALKEKGYEEALETLLELARELVDLPSELLLEMFEDVLELVETSDDSEEEITERIREIASTYRHEAEIEEL

This assay has as its target MAP1LC3A, Q9H492. Put plainly: median log2 fold change of GCK-ALFA target abundance (FLAG IP / Myc IP barcode read proportion) (log2 ratio); each designed protein is fused to an ALFA-tag nanobody in HEK293 cells to bring the named protein to FLAG-tagged glucokinase (GCK); Myc marks an untargeted standard; higher = target protein stabilised (more abundant). To be noted: target protein: 3xFLAG-MCP-GCK-ALFA reporter; HEK293 landing pad (RPLP). In a few lines: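 The readout is target abundance, the per-binder median log2 ratio of FLAG to Myc barcode read proportions. It came from HEK293 landing-pad cells carrying a recombined ALFA-nanobody-fused binder library, induced with 2 μg mL^−1 doxycycline and transfected with a plasmid for a FLAG-tagged target and a Myc-tagged standard. After 48 h, lysates were immunoprecipitated with anti-FLAG and anti-Myc, and circular RNA barcodes were reverse transcribed, amplified and sequenced. Each barcode needed a proportion of at least 10^−7 in both replicates and each binder at least 3 barcodes per replicate, a pseudocount of 10^−6 was added, and the replicates were pooled.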
B1: the “median log2 fold change” value is 0.547.
The result for B2 reads -0.173; that for B3, 0.154.
Next, B4: 0.119; B5: 0.0625; B6: -0.603.
Next, B7: 0.132; B8: -0.243.
As for B9, the “median log2 fold change” value stood at 0.436.
With B10, the “median log2 fold change” value was -0.904.
Turning to B11, the “median log2 fold change” value is -0.13.
Next, B12: 0.0214.
The result for B13 reads -0.566.
The result for B14 reads 0.111; that for B15, -0.274.
On to B16, for which the “median log2 fold change” value was -0.96.
Next, B17: 0.124; B18: 0.156.
Next, B19: 0.0777.

(Values after the supplement of paper PMC12632987.)
